Laboratory results reported in PubChem BioAssay (NCATS).
Results filed as inconclusive are left out. A call without a number means that no potency is given here. The source made the active and inactive calls. Calls follow the shape of the dose curve; as a rule, active = well fitted curve in the direction sought with a large enough effect; inconclusive = small, poorly fitted or top-dose-only effect, or another doubt; inactive = no such curve, though single readings can be large; an effect the other way counts as inactive or inconclusive.

Assays:
Hek293T = assay: Primary qHTS to identify gynecologic anti-cancer compounds using libraries of approved drugs and bioactive compounds (AID 1345084); settings: Gynecologic cancer cell panel viability, ATPlite luminescence, 48 h, control line for the selectivity index; series mostly up to 57.5 µM; also: nearly all actives have a fitted effect of over 55% in size; also: potency is read from the fitted curve at half-maximal effect
Procedure, shortened: (§1)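 Cytotoxicity screen measuring ATP content by luciferase luminescence. Each compound is applied at five concentrations for 48 h at 37 C with 5% CO2.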

JEG-3 = assay: as above; settings: Gynecologic cancer cell panel viability, ATPlite luminescence, 48 h; series mostly up to 57.5 µM
Procedure, shortened: as §1

Tov-21-G = assay: as above; settings: Gynecologic cancer cell panel viability, ATPlite luminescence, 48 h; series mostly up to 57.5 µM
Procedure, shortened: as §1

Tov112D = assay: as above; settings: Gynecologic cancer cell panel viability, ATPlite luminescence, 48 h; series mostly up to 57.5 µM
Procedure, shortened: as §1

OV90 = assay: as above; settings: Gynecologic cancer cell panel viability, ATPlite luminescence, 48 h; series mostly up to 57.5 µM
Procedure, shortened: as §1

PA-1 = assay: as above; settings: Gynecologic cancer cell panel viability, ATPlite luminescence, 48 h; series mostly up to 57.5 µM
Procedure, shortened: as §1

SKOV3 = assay: as above; settings: Gynecologic cancer cell panel viability, ATPlite luminescence, 48 h; series mostly up to 57.5 µM
Procedure, shortened: as §1

[1] = qHTS assay to identify inhibitors of the type 1 interferon - major histocompatibility complex class I in skeletal muscle: Counter screen cell viability and HiBit confirmation (AID 1347412); settings: iHSKM muscle cells + IFN-b, HiBiT or CellTiter-Glo, 24 h; Potency: HiBiT; Viability, at 45.9 µM (top of the series); also: nearly all actives have a fitted effect of over 60% in size; also: potency is read from the fitted curve at half-maximal effect
Procedure, shortened: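 CRISPR HLA-B*08:01-HiBit immortalized human myoblasts (C25cl48) stimulated with 4 ng/ml IFN-beta and compounds (12-point 1:3, top 46 uM final) for 24 h at 37 C. Duplicate plates read by HiBit lytic luminescence or CellTiter Glo ATP.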

astro = assay: Drug repurposing screens with cells derived from glioblastoma tumor samples (AID 1345199); settings: viability, ATP luminescence, 48 h; series mostly up to 45.9 µM; also: nearly all actives have a fitted effect of over 40% in size
Procedure, shortened: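 Primary testing used CD133+ neurospheres from four GBM patients, seven concentrations, 48 h exposure and ATP-based viability; confirmation added three slower-growing patient lines.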

Row | SMILES | Potency (Hek293T) | Potency (JEG-3) | Potency (Tov-21-G) | Potency (Tov112D) | Potency (OV90) | Potency (PA-1) | Potency (SKOV3) | Potency [1] | Potency (astro)
1 | CCOc1cc2c(c(F)c1OCC)C(=N)N(CC(=O)c1cc(N3CCOCC3)c(OC)c(C(C)(C)C)c1)C2 | inactive | inactive | inactive | inactive | – | – | – | – | –
2 | O=C(Nc1ccc(Oc2ccnc3[nH]ccc23)c(F)c1)c1cccn(-c2ccc(F)cc2)c1=O | inactive | inactive | inactive | inactive | inactive | inactive | inactive | – | –
3 | CC(C)n1cnc2c(NCCc3ccc(O)cc3)nc(-c3csc4ccccc34)nc21 | inactive | inactive | inactive | inactive | inactive | inactive | – | – | –
4 | CC(O)(C#Cc1ccc2c(c1)N(c1nc(N)ncc1Cl)CC2)c1nccs1 (configuration not stated) | inactive | inactive | inactive | inactive | inactive | inactive | inactive | – | –
5 | CN(C)CC(=O)N1CCC(c2ccc(NC(=O)c3ncc(C#N)[nH]3)c(C3=CCCCC3)c2)CC1 | inactive | inactive | inactive | – | inactive | – | inactive | – | –
6 | Oc1cc(-c2nc(-c3ccccc3)[nH]c2-c2ccncc2)ccc1Cl | inactive | inactive | 17.8 µM (active) | inactive | – | inactive | inactive | – | –
7 | OCCNC1CCCc2c1[nH]c1ccc(-c3ccccc3)cc21 (configuration not stated) | inactive | inactive | inactive | inactive | inactive | 20 µM (active) | – | inactive | –
8 | CC1=C(C(=O)Nc2cc3cn[nH]c3cc2F)C(c2ccc(Cl)cc2F)N=C(c2ccnc(Cl)c2)N1 (configuration not stated) | inactive | inactive | inactive | inactive | inactive | inactive | inactive | – | –
9 | CS(=O)(=O)N1CCc2c(-c3cnc(N)nc3)nc(N3CCOCC3)nc21 | 3.55 µM (active) | – | – | – | 4.47 µM (active) | 1.78 µM (active) | 1.26 µM (active) | – | –
10 | Cn1cnc2c(F)c(Nc3ccc(Br)cc3F)c(C(=O)NOCCO)cc21 | inactive | inactive | – | inactive | 0.224 µM (active) | – | inactive | – | –
11 | Cc1cncc2cccc(S(=O)(=O)N3CCCN(C(=O)CN)C[C@@H]3C)c12 | inactive | inactive | inactive | inactive | inactive | inactive | – | – | –
12 | C[C@H](O)[C@@H]1C(=O)N2C(C(=O)O)=C(S[C@@H]3CN[C@H](CNS(N)(=O)=O)C3)[C@@H](C)[C@@H]12 | inactive | inactive | inactive | inactive | inactive | inactive | – | – | –
13 | c1cc(N[C@@H]2CCNC2)nc(-c2cnc3ccc(-c4cn[nH]c4)cn23)c1 | inactive | inactive | – | 14.1 µM (active) | – | 10 µM (active) | – | inactive | –
14 | Cc1ccccc1C(=O)Nc1ccc(C(=O)N2CCCC(O)c3cc(Cl)ccc32)c(C)c1 (configuration not stated) | inactive | inactive | inactive | inactive | – | inactive | inactive | – | inactive
15 | CCC[C@H]1C[C@H](C(=O)N[C@@H]([C@@H]2O[C@@H](SC)[C@@H](O)[C@@H](O)[C@@H]2O)[C@H](C)Cl)N(C)C1 | inactive | inactive | – | inactive | inactive | inactive | – | – | –
16 | Cn1cc(-c2ccc3ncc(Cc4ccc5ncccc5c4)n3n2)cn1 | inactive | – | – | – | inactive | – | – | – | –
17 | c1ccc2c(Oc3nc(Nc4ccc(N5CCOCC5)cc4)c4ncn(C5CCCCC5)c4n3)cccc2c1 | inactive | inactive | inactive | inactive | inactive | inactive | inactive | – | –
18 | Cc1ncc(-c2ccnc(Nc3ccc(S(C)(=O)=O)cc3)n2)n1C(C)C | 5.01 µM (active) | inactive | 10 µM (active) | 10 µM (active) | – | 5.01 µM (active) | – | – | –
19 | CC(C)(N)c1ccc(-c2nc3ccccc3nc2-c2ccccc2)cc1 | inactive | inactive | inactive | inactive | – | – | – | inactive | –
20 | FC(F)(F)c1ccc(Nc2nc3ccc(Oc4ccnc(-c5ncc(C(F)(F)F)[nH]5)c4)cc3[nH]2)cc1 | inactive | inactive | – | inactive | – | – | – | – | –
21 | CCOC(=O)[C@@H](N)Cc1ccc(-c2cc(O[C@H](c3ccc(Cl)cc3-n3ccc(C)n3)C(F)(F)F)nc(N)n2)cc1 | inactive | inactive | inactive | inactive | inactive | inactive | inactive | 19.8 µM (active) | –
22 | CCc1nc(-c2cccc(C)c2)c(-c2ccnc(NC(=O)c3ccccc3)c2)s1 | inactive | inactive | inactive | inactive | – | inactive | – | – | –
23 | O=C(Nc1cc2cc[nH]c2cn1)c1ccccc1 | 2.24 µM (active) | 1.12 µM (active) | 1.26 µM (active) | 2 µM (active) | 0.891 µM (active) | 0.891 µM (active) | 2 µM (active) | – | –
24 | Cc1coc2c1C(=O)C(=O)c1c-2ccc2c(C)cccc12 | inactive | – | inactive | – | inactive | – | – | – | –
